Source: PubChem BioAssay
Pf Dd2 growth = inhibitors of Plasmodium falciparum Dd2 growth; P. falciparum Dd2 growth, SYBR Green, 72 h; 120,000 compounds, 4.3% hits; AID 1347417; Potency, µM (highest dose often 28.9 µM), inactives show top-dose activity, negative = inhibition, most hits filed as inhibitors; active = well fitted inhibition curve with a large enough effect;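 also: plate controls were DMSO vehicle for no effect and reference drug for full effect; nearly all actives have a fitted effect of over 65% in size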
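Infected erythrocytes (Dd2, 0.3% parasitemia, 2.5% hematocrit final) are added to compound in RPMI-1640/Albumax II medium, grown 72 h at 37C in low oxygen, then lysed with saponin/Triton-X containing SYBR Green and read by fluorescence.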
An asterisk follows results filed as active; [ ] = dose if it differs, or a comment. Only a selection was taken, and hits are over-represented in it overall. Potency is read from the fitted curve at half-maximal effect.

Screening CCn1cc(CN2CCN(C(=O)c3ccc(OC)nc3)CC2)ccc1=O returned Pf Dd2 growth 13.1%.
`CN1CCN(c2nc3c(c(=O)[nH]2)CCN(Cc2ccc(F)cc2F)CC3)CC1` gave Pf Dd2 growth 35.3%[5.79 µM].
Screening COCCN1C(=O)CC[C@]2(C(=O)NCCc3ccccc3)CCCC[C@@H]12 returned Pf Dd2 growth inactive.
Screening Cc1ccc(CNC(=O)N2CCCC(Cc3noc(-c4ccccc4)n3)C2)cc1 (stereo unspecified) returned Pf Dd2 growth -24.2%.
For O=C1CO[C@H]2CN(Cc3ccncc3)C[C@H]2N1Cc1ccccc1 the results were Pf Dd2 growth inactive.
CN(C(=O)C1(c2ccc(Cl)cc2)CCOCC1)C1CCc2ccccc21 (stereo unspecified) was read as Pf Dd2 growth -9.0%.
For COC1C(=O)N(c2cccc(F)c2)C12CCN(C(=O)c1cnc(C)cn1)CC2 (stereo unspecified) the results were Pf Dd2 growth -7.5%.
For COc1cccc(CN2CCC3(CC2)COc2ccccc2C(=O)N3)c1 the results were Pf Dd2 growth inactive.
COc1ccc(-c2nc(C3CC3)nc3c2CN(C(=O)c2ccc4c(c2)OCO4)CC3)cc1 was read as Pf Dd2 growth -32.9%.
`COCCOC1CCN(C(=O)CCc2ccccc2)CC1` gave Pf Dd2 growth 84.9%.
O[C@@H]1C[C@@H](c2nc(Cc3ccccc3)no2)N(CCCc2ccccc2)C1 was read as Pf Dd2 growth inactive.
O=C(Cc1cccs1)Nc1ccc2c(N3CCCCC3)ncnc2c1 was read as Pf Dd2 growth 5.01µM*.
`CCCOc1ccc(C2c3c(-c4ccccc4O)n[nH]c3C(=O)N2CCc2ccccc2)cc1OCC` (stereo unspecified) gave Pf Dd2 growth 4.47µM*.
Screening Cc1ccc(C(=O)N[C@@H]2CN(S(C)(=O)=O)C[C@H]2CN(C)C)cc1C returned Pf Dd2 growth -7.5%.
`CCC1=Nc2cc(C(=O)NCCCOC)ccc2Sc2ccc(Br)cc21` gave Pf Dd2 growth -27.7%.
Screening COc1ccc(-c2noc(-c3cccn3CC(=O)Nc3cc(F)ccc3Cl)n2)cc1F returned Pf Dd2 growth -10.5%.
For CNC(=O)c1ccc2c(c1)N(Cc1ccccc1Cl)C(=O)c1ccccc1S2 the results were Pf Dd2 growth inactive.
For Cc1ccc(-c2cc3c(=O)n(CCNC(=O)c4ccc(F)c(F)c4)ccn3n2)c(C)c1 the results were Pf Dd2 growth inactive.
For COc1ccccc1C(=O)Oc1ccc(C(c2c(C)[nH][nH]c2=O)c2c(C)[nH][nH]c2=O)cc1 the results were Pf Dd2 growth 17.2%.
`Cc1ccc(N(CC(=O)N2CCN(c3ccc(Cl)cc3)CC2)S(=O)(=O)c2c(C)nn(C)c2C)cc1` gave Pf Dd2 growth -20.3%.
CCC(=O)N1CCc2c(C(=O)NCc3cc(OC)ccc3OC)cccc21 was read as Pf Dd2 growth inactive.
For O=C1CC(c2ccccc2)N(C(=O)C2CC2)CCCCCCN1 (stereo unspecified) the results were Pf Dd2 growth -9.1%.
COCCn1c(=O)c2c(n1Cc1ccccc1)CN(Cc1ccccn1)CC2 was read as Pf Dd2 growth 7.3%[44.1 µM].
For CC1CN(c2ccccc2C#N)C(=O)CN1C(=O)c1cnc2ccccc2c1 (stereo unspecified) the results were Pf Dd2 growth -18.3%.
For CCc1cccc(C)c1NC(=O)Cn1ccn2nc3c(c2c1=O)CCCC3 the results were Pf Dd2 growth inactive.
Cc1ncsc1C(=O)N1CCCC(C)(Cc2ccc3c(c2)OCO3)C1 (stereo unspecified) was read as Pf Dd2 growth -0.3%.
Screening COc1ccc(OC)c(NC(=O)N2CCCN(C)c3ccccc32)c1 returned Pf Dd2 growth -19.5%.
COc1cccc(N2CCN(C(=O)Cn3c(-c4cccs4)cc4ccccc43)CC2)c1 was read as Pf Dd2 growth -16.2%.
`COc1ccc(-c2cc(C[C@H]3CNCC[C@H]3CC(=O)N3CCN(c4ccccc4OC)CC3)no2)cc1` gave Pf Dd2 growth -25.7%.
CC(=O)Nc1cc(-c2cc(C(=O)NCc3cc(C)on3)c3c(c2)N(C)CCO3)ccn1 was read as Pf Dd2 growth 7.94µM*.
For CCn1cc(S(=O)(=O)N2CCC3(CC2)CC(OC)CCO3)cn1 (stereo unspecified) the results were Pf Dd2 growth 2.8%.
For CC1Cc2cc(-c3ccnc4ncnn34)ccc2O1 (stereo unspecified) the results were Pf Dd2 growth -15.5%.
Screening Cc1ccc(C(C(=O)O)N2CCC(CCN3CCCC3=O)CC2)cc1C (stereo unspecified) returned Pf Dd2 growth -4.9%.
For Cc1sc2nc(CCN)nc(N(C)CCCCN3CCOCC3)c2c1C the results were Pf Dd2 growth inactive.
Screening O=C(c1cc(F)ccc1F)N1CCC(n2cc(-c3nc(C4CC4)no3)nn2)C1 (stereo unspecified) returned Pf Dd2 growth inactive.
`Cc1ccc(S(=O)(=O)c2nnn3c2nc(NC(C)C)c2cc(Cl)ccc23)cc1C` gave Pf Dd2 growth 7.0%.
For CN1CCc2nc(N3CCOCC3)[nH]c(=O)c2CC1 the results were Pf Dd2 growth 10.3%[5.79 µM].
O=C(CN1C(=O)C(c2ccccc2)=NC12CCCCCC2)NC1CCCCC1 was read as Pf Dd2 growth -9.9%.
`Cc1cc(C)cc(NC(=O)CN(C)S(=O)(=O)c2ccc3c(c2)CCC(=O)N3)c1` gave Pf Dd2 growth 103.3%.
`F[C@@H]1CN(Cc2ccc(C(F)(F)F)cc2)C[C@@H]1OCc1nc2ccccc2[nH]1` gave Pf Dd2 growth -6.1%[44.1 µM].
For Cc1ccc(CNC(=O)C2CCc3sc(C(=O)N4CCOCC4)cc3C2)o1 (stereo unspecified) the results were Pf Dd2 growth -21.4%.
COc1ccc(-n2nc(C(=O)Nc3ccc(Br)cc3C)c3c4ccccc4n(C)c3c2=O)cc1 was read as Pf Dd2 growth 44.2%.
Screening CCc1ccccc1NC(=O)CSc1nc(-c2cccc(Cl)c2)nc2c1Cc1c(CO)cnc(C)c1O2 returned Pf Dd2 growth -1.3%.
COc1ccc(C(=O)Nc2nc3n(n2)C(c2ccc(F)cc2)C=C(c2ccc(Cl)cc2)N3)cc1 (stereo unspecified) was read as Pf Dd2 growth 5.01µM*.
For Cc1cc(C(=O)NCC2Cn3cccc3C(=O)N2Cc2ccccc2)n(C)n1 (stereo unspecified) the results were Pf Dd2 growth 35.4%.
Cc1ccccc1-c1noc(-c2ccc(NCC3CCCO3)c([N+](=O)[O-])c2)n1 (stereo unspecified) was read as Pf Dd2 growth 8.4%.
`CCc1ccc(-n2c(=O)c3c4c(sc3n(CC(=O)c3ccc(F)cc3)c2=O)CCC4)cc1` gave Pf Dd2 growth -16.1%.
Screening CCc1cccc(C)c1NC(=O)C1CCCN1S(=O)(=O)c1cccc2nsnc12 (stereo unspecified) returned Pf Dd2 growth 5.01µM*.
Screening COc1ccc2c(c1)c(=O)c(C(=O)c1ccc(Cl)cc1)cn2CC(=O)Nc1ccc2c(c1)OCO2 returned Pf Dd2 growth 6.3%.
For CCCCc1cc(C[C@H]2CNCC[C@H]2CC(=O)N(C)Cc2ccccc2)no1 the results were Pf Dd2 growth 6.31µM*.
`CCN(CC)C(=O)c1sc2c(c1C)c(=O)n(CCc1ccccc1)c(=O)n2Cc1ccc(C)cc1` gave Pf Dd2 growth 11.2µM*.
`OCc1ccc(-c2nccn2CCc2noc(-c3ccccc3)n2)o1` gave Pf Dd2 growth -2.9%.
CN1C(=O)C2(CCN(C(=O)c3cccc(F)c3)C2)c2ccccc21 (stereo unspecified) was read as Pf Dd2 growth inactive.
